HEK293 tox: Cytotoxic Profiling in HEK 293 Cell Line of Diverse Libraries Using Quantitative High-Throughput Screening | Potency, µM (doses to about 115 µM), for the others: at the top dose activity change, negative = cytotoxicity, hits mostly inhibitors | AID 1345083, 2018 | 6.6% of 94,000 active | HEK 293 viability, ATP luminescence (CellTiter-Glo), 48-72 h; also: nearly all actives have a fitted effect of over 60% in size
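Luminescence from cellular ATP, measured with CellTiter-Glo, indicates HEK 293 viability. Cells plated at 250 cells/well are treated with compound for 48 or 72 hr at 37 degree Celsius before reagent addition.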
NPR1 antag: Natriuretic polypeptide receptor (hNpr1) antagonism - Primary qHTS | AID 1347048, 2019 | Atrial natriuretic peptide receptor 1 (Homo sapiens), P16066 | Potency, µM (series often up to 46.3 µM), for the others: at the top dose activity change, negative = inhibition, hits mostly inhibitors | HEK293 hNpr1 GloSensor cGMP, ANP-stimulated luminescence | 1.6% of 76,000 active; calls by dose curve; also: nearly all actives have a fitted effect of over 60% in size
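HEK293 cells stably expressing human Npr1 and cGMP GloSensor pGS-40F, loaded 2 h with 2% GloSensor reagent, given compound 30 min at room temperature. Luminescence read before and 20 min after 0.1 nM hNppA.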
3T3 cytotox: Cytotoxic Profiling in NIH 3T3 Cell Line of Diverse Libraries Using Quantitative High-Throughput Screening; NIH 3T3 viability, CellTiter-Glo ATP luminescence, 48-72 h; 4.3% of 94,000 active; Potency, µM (top dose mostly 96.7 µM), inactives show at the top dose activity change, negative = cytotoxicity, most hits filed as inhibitors; AID 1345082, 2018; also: nearly all actives have a fitted effect of over 55% in size
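Cytotoxicity was measured by CellTiter-Glo ATP luminescence after 48 or 72 h compound exposure at 37 °C. Mouse NIH 3T3 fibroblasts were seeded at 400 cells/well and dosed by 23 nL pin transfer.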
FLuc inh: Firefly luciferase inhibition profiling of diverse chemical library using quantitative high-throughput screening | AID 1347043, 2019 | purified P. pyralis luciferase, luminescence, biochemical | 2.5% of 76,000 active | Potency, µM (titrated, usually from 115 µM), hits mostly inhibitors | Luciferin 4-monooxygenase (Photinus pyralis), P08659; also: nearly all actives have a fitted effect of over 65% in size
Target sequence (P08659 whole entry, looked up): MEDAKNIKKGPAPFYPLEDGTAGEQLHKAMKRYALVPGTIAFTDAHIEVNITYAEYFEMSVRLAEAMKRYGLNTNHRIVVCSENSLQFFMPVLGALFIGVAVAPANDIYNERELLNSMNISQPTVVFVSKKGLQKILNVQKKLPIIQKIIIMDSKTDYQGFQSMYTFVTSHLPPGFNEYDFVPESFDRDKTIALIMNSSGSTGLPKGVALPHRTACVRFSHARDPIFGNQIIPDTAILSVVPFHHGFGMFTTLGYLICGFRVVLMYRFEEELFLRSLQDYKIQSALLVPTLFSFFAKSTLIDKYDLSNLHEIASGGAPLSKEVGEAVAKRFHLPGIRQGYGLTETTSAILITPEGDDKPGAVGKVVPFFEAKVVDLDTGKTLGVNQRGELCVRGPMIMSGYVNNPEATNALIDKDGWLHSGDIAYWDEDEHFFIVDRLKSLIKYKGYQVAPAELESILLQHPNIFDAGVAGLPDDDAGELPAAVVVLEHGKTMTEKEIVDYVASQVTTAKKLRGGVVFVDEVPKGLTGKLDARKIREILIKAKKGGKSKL
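Luminescence read by CCD imager after adding enzyme (10nM final) to wells holding compound, titrated in qHTS. Substrates 10uM each D-luciferin and ATP; buffer 50mM Tris acetate pH 7.5, 10mM Mg acetate, Tween-20, BSA.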
An asterisk follows results filed as active; i = inactive; ? = inconclusive; · = not tested or not shown; [ ] = another dose, or the depositor's remark. An excerpt weighted towards active compounds, which were near 11% of everything screened. Unless noted, calls follow the shape of the dose curve; as a rule, active = well fitted curve in the direction sought with a large enough effect; inconclusive = small, poorly fitted or top-dose-only effect, or another doubt; inactive = no such curve, though single readings can be large; an effect the other way counts as inactive or inconclusive. % is scaled to controls: 0 for no effect and ±100 for the full control effect; potency is read from the fitted curve at half-maximal effect.

SMILES	HEK293 tox	NPR1 antag	3T3 cytotox	FLuc inh
O=C(c1ccc(Cl)cc1)N1CCCN(c2ccc3nnc(-c4ccccc4)n3n2)CC1	-13.1%	·	?	·
COc1ccc(-c2nc3c(c(=O)[nH]2)CCN(C(=O)c2ccc(OC)nc2)C3)cc1	-34.4%	-2.2%	2.4%	i
COc1ccc(-n2nc(C)c([C@@H]3C=C[C@@H](NCc4ccc(N(C)C)cc4)C3)c2C)cc1	?	?	?	22.4µM*
COc1ccc(C2Cn3nnc(C(=O)N4CCC(C(=O)Nc5cc(C)cc(C)c5)CC4)c3CO2)cc1 (stereo not drawn)	35.5µM*	-0.1%	44.7µM*	i
CCCN(C)c1nccnc1OC1CCN(C(=O)C2CCOCC2)C1 (stereo not drawn)	-12.9%	4.0%	-8.1%	39.8µM*
CN(C)c1cccc(-c2cc(-c3cn[nH]c3)c3cncn3c2)c1	?	-12.5%[70.6 µM]	14.1µM*	?
COc1ccc(-c2noc(-c3cccn3CC(=O)N(C)c3ccc(F)cc3)n2)cc1F	?	-3.2%	?	i
CN1CCC2(C1)CN(Cc1ccccc1)c1ccc(C(=O)NC3CCCCC3)cc12 (stereo not drawn)	79.4µM*	-1.2%[70.6 µM]	?	i
O=C(NCCOc1ccccc1)c1nc2c(o1)CCN(Cc1cc(F)ccc1F)CC2	?	-3.7%[70.6 µM]	?	i
COc1cccc(CN2CCc3c(cc(C(=O)Nc4cccc(C)c4C)n3C)C2)c1	39.8µM*	5.9%	?	22.4µM*
O=C(NCc1cccc(C(F)(F)F)c1)C1CCc2nnc(-c3cccc(C(F)(F)F)c3)n21 (stereo not drawn)	?	·	-24.7%	·
COc1ccc(CO[C@H]2COCCN(c3nc4ccccc4s3)C2)cc1	100µM*	-4.5%[70.6 µM]	?	?
O=C(Cc1cccc(Cl)c1)N1CCN(c2ccc3nnc(-c4ccccc4)n3n2)CC1	44.7µM*	·	?	·
Cc1ccccc1Cn1cc(-c2ccncc2)cc1C(=O)N1CCCC(C)C1 (stereo not drawn)	44.7µM*	-8.2%	?	i
O=C(c1ccc(C(F)(F)F)cc1)N1CCN(C(=O)c2nc3cccnc3n(CCc3ccccc3)c2=O)CC1	44.7µM*	·	?	·
COc1ccccc1Cn1c(=O)c(C(=O)NCCSC)nc2cccnc21	0.8%	·	?	·
COC(=O)[C@@H]1Cc2c([nH]c3ccccc23)[C@H]2C[C@@H](NCCc3cnc[nH]3)C[C@@H](c3ccccc3F)N21	25.1µM*	-13.8%	28.2µM*	i
O=C(c1cccc(Cl)c1)N1CCC(C(=O)N2CCC(c3nc4ncccc4[nH]3)CC2)CC1	?	·	-21.3%	·
COc1cc(OC)c(CNC(=O)c2c(C)noc2-c2ccc(OC(F)(F)F)cc2)c(OC)c1	39.8µM*	-12.6%	?	i
O=[S+]([O-])(c1ccc(C(F)(F)F)cc1)N1CCC2(CC1)CC(c1cccc(C(F)(F)F)c1)=NO2	?	·	-15.4%	·
CC(=O)NC1CCCc2c1[nH]c1ccc(Cl)cc21 (stereo not drawn)	?	-1.0%	?	i
COc1ccc2ccc(OCc3nc(C(=O)N4CCCC(C)(CO)C4)co3)cc2c1 (stereo not drawn)	?	11.2µM*	?	?
O=C1Cc2c(-c3ccccc3Cl)n[nH]c2CN1Cc1ccccc1F	?	-7.5%[70.6 µM]	?	i
[C-]#[N+]C1CCN(C(=O)c2cc(-c3cccc(C(F)(F)F)c3)c3nncn3n2)CC1	-15.9%	·	-21.3%	·
Cc1cn2nc(C(=O)Nc3ccc(OC(F)(F)F)cc3)cc2c(N2CCSCC2)n1	?	3.9%	?	i
SMILES	HEK293 tox	NPR1 antag	3T3 cytotox	FLuc inh
CCc1nc2c(c(-c3ccc(Cl)cc3)n1)CCN(Cc1ccc(C#N)cc1)CC2	39.8µM*	7.0%	?	i
Cc1ccc(C(=O)N2CCC(n3cnnc3-c3ccccc3)CC2)s1	-13.3%	·	-5.0%	·
COc1ccc(Nc2ccnc(N3CCC(NC(=O)Cc4cccc(Cl)c4)CC3)n2)cc1	25.1µM*	·	20µM*	·
COc1ccc(CC(=O)NC2CCCN(c3cc(-c4ccc(F)cc4)[nH]n3)C2)cc1 (stereo not drawn)	-9.8%	-2.5%	-0.3%	i
O=C(NC1CCCC1)N1c2ccccc2CC1c1nc(C2CC2)no1 (stereo not drawn)	?	?	?	20µM*
Cc1nc2cccnc2n1CC1CCCN(S(=O)(=O)c2ccc3c(c2)CCCC3)C1 (stereo not drawn)	?	?	?	i
O=C(NC1CCN(Cc2ccccc2)CC1)c1cccc2c1CCN2C(=O)c1ccccc1	39.8µM*	-27.7%	?	i
COc1ccc(Cl)cc1-c1ccc2c(c1)C(=O)N1CC[C@H](NC(=O)NC(C)C)[C@H]1C(=O)N2	?	2.3%	-25.5%	i
CN(C)Cc1nnc(C2CCN(C(=O)CCNS(C)(=O)=O)CC2)n1C	i	0.4%	0.7%	i
CCNC(=O)NC1(CC2CC2)CCN(C(=O)NCCc2ccccc2)CC1	-21.9%	·	-18.8%	·
Cc1ccc(-c2cn3c(n2)CO[C@@H](CNCc2ccc(S(C)(=O)=O)cc2)C3)cc1	?	-20.8%[70.6 µM]	-27.5%[174 µM]	?
O=C(c1nc2sccn2c1-c1ccncc1)N1CCOCC1	-2.2%	·	i	·
CNC(=O)c1cc(C2CC2)nc2onc(C3CCCN3C(=O)Nc3ccc(C)c(F)c3)c12 (stereo not drawn)	-5.7%	·	-13.6%	·
Cc1ccc(Nc2ccnc(N3CCC(N[S+](=O)([O-])c4ccc(C)cc4)CC3)n2)cc1	?	·	31.6µM*	·
CN(C)c1ccc(CN2CCC3(C2)C(=O)N(c2ccccc2)c2ccccc23)cc1 (stereo not drawn)	?	·	44.7µM*	·
CN(Cc1ccccc1)Cc1nc2c(n1Cc1ccccc1)C(=O)N(Cc1cccc(Cl)c1)CCN2	?	-9.1%	?	i
Cc1ccc(Nc2ccnc(N3CCCC(C(=O)NCc4ccccc4F)C3)n2)cc1 (stereo not drawn)	10µM*	·	14.1µM*	·
CNc1ccc(-c2noc([C@@H]3CCCN3Cc3cnc4ccccc4c3)n2)cn1	?	-18.7%[70.6 µM]	?	i
CN1CCCC2(C1)CN(Cc1cccnc1)c1ccc(C(=O)Nc3ccccc3)cc12 (stereo not drawn)	?	4.0%[70.6 µM]	89.1µM*	i
O=C(Cc1ccc(F)cc1)N1CCC2(CC1)CN(Cc1ccccc1)CC2CO (stereo not drawn)	44.7µM*	-28.3%	?	i
N[C@H]1CCN2C(=O)c3cc(-c4ccccc4F)ccc3NC(=O)[C@H]12	-17.3%[172 µM]	-2.9%[70.6 µM]	-28.2%[138 µM]	i
O=C(COc1ccccc1)N1C[C@@H]2C[C@H](C1)c1c(NS(=O)(=O)c3ccccc3)ccc(=O)n1C2	-12.8%	1.5%	-8.3%	i
OC1(CN2CCN(c3ccc(F)c(Cl)c3)CC2)CCCNC1 (stereo not drawn)	79.4µM*	3.5%	?	i
O=C1COc2ccc(Oc3ccccc3)nc2CN1CCOc1ccccc1	100µM*	?	?	i
COCCNC(=O)[C@@H]1CCCN1c1nccc(Nc2ccccc2Cl)n1	-30.0%	·	-27.6%	·
CO[C@H]1C(=O)N(C(C)C)[C@H]1C1CCN(C(=O)c2c[nH]c3ccccc23)CC1	i	4.5%	-0.2%	i
